Test results reported in PubChem BioAssay (EPA / NIEHS).
The source made the active and inactive calls. Rule for the calls: active = hit-call score of the fitted dose curve at least 0.9, where 1 is the maximum; inactive = score below 0.9.

read-out: KRT18 (gene 3875); test: BSK_BE3C_Keratin818: BioMAP Diversity Plus: BE3C Assay for Keratin 818 Biomarker Activity (AID 2284282); conditions: primary human bronchial epithelial cells
Protocol: BSK_BE3C is a cell-based, multiplexed-readout assay that uses bronchial epithelial cell, a human lung primary cell, with measurements taken at 24 hours after chemical dosing in a 96-well plate.BSK_BE3C_Keratin818 is an assay component measured in the BSK_BE3C assay. It measures Keratin 8/18 antibody related to regulation of gene expression using ELISA technology.Data from the assay component BSK_BE3C_Keratin818 was analyzed at the endpoint, BSK_BE3C_Keratin818, in the positive analysis fitting direction relative to DMSO as the negative control and baseline of activity. Using a type of binding reporter, gain or loss-of-signal activity can be used to understand protein changes. To generalize the intended target to other relatable targets, this assay endpoint is annotated to the 'cell adhesion molecules' intended target family, where the subfamily is 'keratin'.
The levels of cell surface (or secreted, indicated by the prefix "s") biomarker endpoints were measured by ELISA. Overt cytotoxicity to cells in confluent adherent cultures (all systems other than the BT system) was assessed by measuring total protein levels using sulforhodamine B (SRB) staining in parallel cultures at the time of biomarker measurements, indicated as SRB endpoints. For proliferation assays for adherent cell types, individual cell types are cultured at sub-confluence and relative cell numbers quantified by SRB staining at time points optimized for each system (48 h: 3C and CASM3C systems; 72 h: BT and HDF3CGF systems; 96 h: SAg system). SRB was performed by staining cells with 0.1% SRB after fixation with 10% TCA and reading wells at 560 nm.Viability and proliferation of PBMC (T cells) was quantified by Alamar Blue reduction for the SAg and BT systems. For PBMC viability (referred to as PBMC Cytotoxicity within the assay endpoint names), cells were plated (75,000/well in a 96-well plate) and then chemical samples added for 1 h before addition of activators, SEB and TSST-1 (20 ng/mL final concentration each). Cells were incubated for 90 h. Then, Alamar Blue (20 uL/well) (Invitrogen, Cat DAL1100) was added for 6 h, and the plates were read with a fluorescence microplate reader at 546/580 nm (excitation/emission). For PBMC proliferation, cells were plated and activated as above but incubated for only 16 h prior to addition of Alamar Blue. Plates were read after 6 h.

SMILES	outcome
O=S(=O)(O)CCC(F)(F)C(F)(F)C(F)(F)C(F)(F)C(F)(F)C(F)(F)F	inactive
NCC(F)(F)C(F)(F)C(F)(F)C(F)(F)F	inactive
OC(O)(C(F)C(O)(O)C(F)(F)F)C(F)(F)F	inactive
C[Si](C)(C)C(F)(F)C(F)(F)C(F)(F)F	inactive
O=C(Cl)C(F)(F)C(F)(F)C(F)(F)C(=O)Cl	inactive
FC(F)(F)C(F)(F)C(F)(F)C(F)(F)C(F)(F)C(F)(F)I	inactive
OCCC(F)(F)C(F)(F)C(F)(F)C(F)(F)F	inactive
FC(F)(F)COC(OCC(F)(F)F)OCC(F)(F)F	inactive
FC(F)=C(F)C(F)(F)C(F)(F)C(F)(F)C(F)(F)C(F)(F)C(F)(F)F	inactive
FC(F)C(F)(F)COCC1CO1 (stereo not given)	inactive
